Assay outcomes from PubChem.
Most compounds without a hit are left out; they make up all but 1.5% or so of the library.
MazF activator: increases E. coli MazEF RNase cleavage of RNA. actives 0.32% (n = 350,000). FAM/BHQ RNA-DNA oligo cleavage fluorescence, 5 h. P0AE70. AID 504720. activation, % at 20 µM; in the data active = activation above about 50%
Target sequence (P0AE70 whole entry, looked up): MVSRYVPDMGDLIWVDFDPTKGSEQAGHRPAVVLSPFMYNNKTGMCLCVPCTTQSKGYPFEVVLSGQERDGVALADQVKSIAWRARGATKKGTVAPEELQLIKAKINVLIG
DUSP3 inh: blocks human VHR1 dual specificity phosphatase. P51452. recombinant VHR phosphatase, pNPP absorbance. inhibition, % at 13.3 µM. actives 0.52% (n = 290,000); in the data active = inhibition above about 50%
Target sequence (P51452 whole entry, looked up): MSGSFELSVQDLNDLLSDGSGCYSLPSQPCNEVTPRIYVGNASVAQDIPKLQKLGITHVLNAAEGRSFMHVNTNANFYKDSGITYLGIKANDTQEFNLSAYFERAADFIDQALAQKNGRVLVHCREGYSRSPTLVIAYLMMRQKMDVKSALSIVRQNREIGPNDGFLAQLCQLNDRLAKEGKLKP
SARS 3CLpro inh-1: SARS-CoV 3CLpro protease inhibition; P0C6X7; recombinant SARS-CoV 3CLpro, quenched FRET peptide cleavage; inhibition, % at 6 µM; actives 0.14% (n = 290,000); AID 1706; in the data active = inhibition above about 12%
PrPC surface inh: cell surface PrPC inhibition, primary TR-FRET screen; P04156; actives 0.43% (n = 370,000); AID 720596; inhibition, % at 13.8 µM; TR-FRET read-out; in the data active = inhibition above about 24%
PrP UTR inh: inhibition of PrP 5' UTR reporter expression; AID 488862; actives 0.35% (n = 340,000); inhibition, % (no concentration beside the values); cell-based PrP 5' UTR mRNA reporter, plate reader; in the data active = inhibition above about 52%
Mtb hypoxia rep: Mtb hypoxia fluorescent reporter inhibition | M. tuberculosis hypoxia-regulated fluorescent reporter, fluorescence | fluorescence inhibition, % (concentration not given with the values) | actives 0.1% (n = 300,000) | AID 1159583; in the data active = fluorescence inhibition mostly above about 23%, no sharp cut-off; inactive = mostly below about 17%
SARS 3CLpro inh-2: SARS 3CLpro inhibition, confirmation assay; shares compounds with SARS 3CLpro inh-1; QFRET protease activity assay; AID 1879; actives 36% (n = 380); inhibition, % at 6 µM; in the data active = inhibition above about 13%
A number is an active result; n = inactive; x = no result shown; + = active, no number.

SMILES	MazF activator	DUSP3 inh	SARS 3CLpro inh-1	PrPC surface inh	PrP UTR inh	Mtb hypoxia rep	SARS 3CLpro inh-2
CN(c1cccc(Cl)c1)S(=O)(=O)c1cccc(C(=O)Nc2nc3ccccc3[nH]2)c1	n	51	n	n	n	n	x
O=[N+]([O-])c1ccn(-c2nc(-c3cccs3)cc(C(F)(F)F)n2)n1	n	54	n	n	n	n	x
Clc1ccccc1Nc1nc(-c2cccnc2)cs1	n	n	13.9	n	n	n	n
CC(C)(C)OC(=O)N1CCCC1CO (stereo unspecified)	x	x	x	x	x	n	x
COc1cccc(C2C([N+](=O)[O-])=C(N)Oc3c2c(=O)oc2ccccc32)c1 (stereo unspecified)	n	52	n	n	n	n	x
CC(=Nc1nc2ccccc2n1C)c1cc(Cl)ccc1O	x	x	x	x	x	n	x
COc1cc(C(=O)Nc2cc(S(=O)(=O)N3CCOCC3)ccc2N2CCOCC2)ccc1OC(F)F	n	x	x	n	n	23	x
CC1(C)OC2C(COS(=O)(=O)O)OC(n3ccc(=O)[nH]c3=O)C2O1 (stereo unspecified)	x	x	x	x	x	n	x
CCOC1OC(C(N)=O)=CC(C2CC2)C1CCCO (stereo unspecified)	x	x	x	x	x	n	x
Cc1cc(NC(=O)COC(=O)C(Nc2ccc(C(F)(F)F)cc2Cl)C(C)C)no1 (stereo unspecified)	n	n	14.3	n	n	n	13.3
CCc1nonc1NC(=O)c1oc2ccccc2c1C	n	50.2	n	n	n	n	x
Cc1cc(=O)[nH]c(N2CCCNCC2)n1	n	54	n	x	n	n	x
Brc1ccc(C=NNc2ccccc2)cc1	x	x	x	x	x	n	x
O=C1N/C(=N/S(=O)(=O)Cc2ccccc2)S/C1=C/c1ccc2c(c1)OCO2	n	n	13	n	n	n	n
O=c1[nH]c(NN=Cc2ccc3c(c2)OCO3)nc2ccccc12	x	x	x	x	x	n	x
CCc1ccc(/C=C/C(=O)c2cc(Br)ccc(=O)c2O)cc1	n	n	n	n	n	n	x
CCN1C(=O)NC(=O)/C(=C\c2cn(CC(=O)N3CCCCC3C)c3ccccc23)C1=O (stereo unspecified)	+	n	n	x	n	n	x
O=C(COC(=O)CCc1c[nH]c2ccccc12)NC(c1ccccc1)c1ccccc1	n	n	13.1	n	n	n	n
Cn1c(=O)c2c(nc3n2CC(CO)O3)n(C)c1=O (stereo unspecified)	n	59	n	n	n	n	x
COc1cc(C(=O)NCC(=O)NN=Cc2ccc(-c3ccc([N+](=O)[O-])cc3)o2)cc(OC)c1OC	x	x	x	x	x	n	x
CCOc1ccc(N(CC(=O)NCCSCc2ccco2)S(=O)(=O)c2ccc(C)cc2)cc1	n	n	12.3	n	n	n	n
C=CCC(CC(=O)N(CCO)Cc1ccccc1)C(=O)NC(COC(=O)C(CC=C)CC(=O)OC(C)(C)C)Cc1c[nH]c2ccccc12 (stereo unspecified)	x	x	x	x	x	n	x
COc1ccc(-c2cc(-c3ccccc3)nc(Cl)n2)cc1OC	n	51	n	n	n	n	x
O=C1NN(c2cccc(Br)c2)C(=O)/C1=C\c1ccc(O)cc1	n	53.0	n	n	n	x	x
CCOC(=O)C=CC1Cc2ccccc2CO1 (stereo unspecified)	x	x	x	x	x	n	x
SMILES	MazF activator	DUSP3 inh	SARS 3CLpro inh-1	PrPC surface inh	PrP UTR inh	Mtb hypoxia rep	SARS 3CLpro inh-2
COC(=O)CSc1[nH]c2ccc(Br)cc2c1[N+](=O)[O-]	n	n	n	n	n	37	x
NC(Cc1ccc([N+](=O)[O-])cc1)=NOC(=O)c1ccc([N+](=O)[O-])cc1	x	x	x	x	x	n	x
O=C(NCCCN1CCCCC1)C1CCC(CNS(=O)(=O)c2cccc3nsnc23)CC1 (stereo unspecified)	n	n	n	n	n	n	x
C#Cc1ccc(C2C=C(C(=O)N3CCN(Cc4ccc5c(c4)OCO5)CC3)OC(OCc3ccc(CO)cc3)C2)cc1 (stereo unspecified)	x	x	x	x	x	n	x
COc1ccc2[nH]c3c(c2c1)C1CCN2C(=O)CCCC(C3)C12 (stereo unspecified)	x	x	x	x	x	n	x
O=C(NN=Cc1ccccc1F)NC12CC3CC(CC(C3)C1)C2	x	x	x	x	x	n	x
